Measured values reported in PubChem BioAssay AID1159580 (chemical genetic matrix, 2015).
The whole screen tested about 5,500 compounds, of which about 2,000 (36%) were called active. Roughly 18% stayed inconclusive and do not appear here. Cut-off read from the data, not from the text of the source: active = normalized growth mostly below about 0.91 (no sharp cut-off); inconclusive = no clear call, values can overlap the other calls; inactive = mostly above about 0.92. This is one part of the list.

Test: chemical genetic growth profiling, strain panel (AID 1159580);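 note: tested at 20 µM; growth read once vehicle control cultures reached saturation at 30 °C; 1 = growth at the plate median or of vehicle wells; lower values mean less growth of the strain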
Conditions: growth OD

Measured: normalized growth

Cc1cc(O)c(C)c2c1C(=O)Oc1c(C)c(O)c(C(=O)O)c(C)c1O2
inactive: S. cerevisiae deletion strains, locus YAL013W, strain DEP1, hits give low values 0.997 | S. cerevisiae deletion strains, locus YBR021W, strain FUR4, hits give low values 0.966 | S. cerevisiae deletion strains, locus YBR229C, strain ROT2, hits give low values 0.993 | S. cerevisiae deletion strains, locus YCL029C, strain bik1, hits give low values 0.973 | S. cerevisiae deletion strains, locus YDL035C, strain GPR1, hits give low values 0.998 | S. cerevisiae deletion strains, locus YDL074C, strain BRE1, hits give low values 1 | S. cerevisiae deletion strains, locus YDL101C, strain DUN1, hits give low values 0.988 | S. cerevisiae deletion strains, locus YDL134C, strain PPH21, hits give low values 0.98 | S. cerevisiae deletion strains, locus YDL185W, strain tfp1, hits give low values 0.989 | S. cerevisiae deletion strains, locus YDL192W, strain arf1, hits give low values 0.983 | S. cerevisiae deletion strains, locus YDR101C, strain arx1, hits give low values 0.974 | S. cerevisiae deletion strains, locus YDR150W, strain NUM1, hits give low values 0.999 | S. cerevisiae deletion strains, locus YDR162C, strain NBP2, hits give low values 1.02 | S. cerevisiae deletion strains, locus YDR318W, strain mcm21, hits give low values 0.971 | S. cerevisiae deletion strains, locus YDR388W, hits give low values 0.98 | S. cerevisiae deletion strains, locus YDR502C, strain sam2, hits give low values 0.982 | S. cerevisiae deletion strains, locus YEL061C, strain CIN8, hits give low values 1 | S. cerevisiae deletion strains, locus YER110C, hits give low values 0.978 | S. cerevisiae deletion strains, locus YER155C, strain BEM2, hits give low values 0.991 | S. cerevisiae deletion strains, locus YER167W, strain BCK2, hits give low values 0.994 | S. cerevisiae deletion strains, locus YGL078C, strain dbp3, hits give low values 0.968 | S. cerevisiae deletion strains, locus YGL086W, strain mad1, hits give low values 0.977 | S. cerevisiae deletion strains, locus YGL248W, strain PDE1, hits give low values 0.989 | S. cerevisiae deletion strains, locus YGR078C, strain PAC10, hits give low values 1.01 | S. cerevisiae deletion strains, locus YGR135W, strain pre9, hits give low values 1 | S. cerevisiae deletion strains, locus YGR229C, strain SMI1, hits give low values 1.01 | S. cerevisiae deletion strains, locus YGR252W, strain gcn5, hits give low values 0.961 | S. cerevisiae deletion strains, locus YHR030C, strain SLT2, hits give low values 0.989 | S. cerevisiae deletion strains, locus YHR079C, strain IRE1 (second series), hits give low values 0.982 | S. cerevisiae deletion strains, locus YHR094C, strain hxt1, hits give low values 0.979 | S. cerevisiae deletion strains, locus YHR129C, strain ARP1, hits give low values 0.997 | S. cerevisiae deletion strains, locus YHR200W, strain rpn10, hits give low values 0.978 | S. cerevisiae deletion strains, locus YIL066C, strain RNR3, hits give low values 0.988 | S. cerevisiae deletion strains, locus YIL073C, strain SPO22, hits give low values 0.999 | S. cerevisiae deletion strains, locus YIL125W, strain kgd1, hits give low values 0.983 | S. cerevisiae deletion strains, locus YIR030C, strain dcg1, hits give low values 0.991 | S. cerevisiae deletion strains, locus YJL095W, strain BCK1, hits give low values 1.01 | S. cerevisiae deletion strains, locus YJL134W, strain LCB3, hits give low values 0.989 | S. cerevisiae deletion strains, locus YJL168C, strain set2, hits give low values 0.974 | S. cerevisiae deletion strains, locus YJL187C, strain SWE1 (second series), hits give low values 0.988 | S. cerevisiae deletion strains, locus YJR043C, strain POL32, hits give low values 1.01 | S. cerevisiae deletion strains, locus YJR075W, strain HOC1, hits give low values 1.01 | S. cerevisiae deletion strains, locus YKL009W, strain mrt4, hits give low values 0.964 | S. cerevisiae deletion strains, locus YKL068W, hits give low values 0.985 | S. cerevisiae deletion strains, locus YKL085W, strain MDH1 (second series), hits give low values 0.992 | S. cerevisiae deletion strains, locus YKL085W, strain MDH1, hits give low values 0.992 | S. cerevisiae deletion strains, locus YKL190W, strain CNB1, hits give low values 1 | S. cerevisiae deletion strains, locus YKR001C, strain vps1, hits give low values 0.982 | S. cerevisiae deletion strains, locus YLR039C, strain RIC1, hits give low values 1.01 | S. cerevisiae deletion strains, locus YLR058C, strain SHM2, hits give low values 0.997 | S. cerevisiae deletion strains, locus YLR102C, strain apc9, hits give low values 0.988 | S. cerevisiae deletion strains, locus YLR262C, strain YPT6, hits give low values 1 | S. cerevisiae deletion strains, locus YLR268W, strain sec22, hits give low values 0.99 | S. cerevisiae deletion strains, locus YLR330W, strain CHS5, hits give low values 0.998 | S. cerevisiae deletion strains, locus YLR342W, strain FKS1 (second series), hits give low values 0.983 | S. cerevisiae deletion strains, locus YLR371W, strain rom2, hits give low values 0.976 | S. cerevisiae deletion strains, locus YLR418C, strain cdc73, hits give low values 0.974 | S. cerevisiae deletion strains, locus YML016C, strain PPZ1, hits give low values 0.99 | S. cerevisiae deletion strains, locus YML032C, strain rad52, hits give low values 0.965 | S. cerevisiae deletion strains, locus YML124C, strain tub3, hits give low values 0.991 | S. cerevisiae deletion strains, locus YMR078C, strain ctf18, hits give low values 0.973 | S. cerevisiae deletion strains, locus YMR223W, strain ubp8, hits give low values 0.966 | S. cerevisiae deletion strains, locus YMR263W, strain SAP30, hits give low values 1 | S. cerevisiae deletion strains, locus YMR307W, strain GAS1, hits give low values 0.976 | S. cerevisiae deletion strains, locus YNL067W, strain RPL9B, hits give low values 1 | S. cerevisiae deletion strains, locus YNL128W, strain TEP1, hits give low values 0.998 | S. cerevisiae deletion strains, locus YNL153C, strain GIM3, hits give low values 1 | S. cerevisiae deletion strains, locus YNL233W, strain BNI4, hits give low values 0.997 | S. cerevisiae deletion strains, locus YNL250W, strain rad50, hits give low values 0.972 | S. cerevisiae deletion strains, locus YNL271C, strain bni1, hits give low values 0.966 | S. cerevisiae deletion strains, locus YNL298W, strain CLA4, hits give low values 0.967 | S. cerevisiae deletion strains, locus YNL307C, strain MCK1, hits give low values 0.972 | S. cerevisiae deletion strains, locus YNL322C, strain KRE1, hits give low values 1 | S. cerevisiae deletion strains, locus YNR052C, strain pop2, hits give low values 0.967 | S. cerevisiae deletion strains, locus YOL006C, strain TOP1, hits give low values 0.986 | S. cerevisiae deletion strains, locus YOL012C, strain htz1 0.731 | S. cerevisiae deletion strains, locus YOL147C, strain pex11, hits give low values 0.988 | S. cerevisiae deletion strains, locus YOR061W, strain CKA2, hits give low values 0.99 | S. cerevisiae deletion strains, locus YOR069W, strain VPS5, hits give low values 0.99 | S. cerevisiae deletion strains, locus YOR136W, strain idh2, hits give low values 0.979 | S. cerevisiae deletion strains, locus YOR144C, strain elg1, hits give low values 0.985 | S. cerevisiae deletion strains, locus YOR184W, strain ser1, hits give low values 0.942 | S. cerevisiae deletion strains, locus YOR316C, strain cot1, hits give low values 0.977 | S. cerevisiae deletion strains, locus YPL055C, strain LGE1, hits give low values 1.04 | S. cerevisiae deletion strains, locus YPL241C, strain CIN2, hits give low values 0.972 | S. cerevisiae deletion strains, locus YPR119W, strain clb2, hits give low values 0.979 | S. cerevisiae deletion strains, locus YPR141C, strain kar3, hits give low values 0.972 | S. cerevisiae deletion strains, locus YPR163C, strain tif3, hits give low values 0.983 | S. cerevisiae deletion strains, locus YPR167C, strain met16, hits give low values 0.985 | S. cerevisiae deletion strains, strain wtn01, hits give low values 0.98 | S. cerevisiae strains, strain wild type, hits give low values 1
